PubChem BioAssay AID540253 (National Center for Advancing Translational Sciences (NCATS), 2011)
The whole screen tested about 340,000 compounds, of which about 240 (0.071%) were called active. Where a call stands in place of a potency, no number is given. The call rests on the fitted dose curve. The sample as a whole holds a higher share of actives than the screen did.

Biological target: Snurportin-1 (Homo sapiens) + GTP-binding nuclear protein Ran (Homo sapiens) + Importin subunit beta-1 (Homo sapiens) (UniProt O95149+P62826+Q14974)
Experiment: qHTS Assay for Inhibitors of RanGTP induced Rango (Ran-regulated importin-beta cargo) - Importin beta complex dissociation; further: nearly all actives have a fitted effect of over 45% in size
Conditions: Biochemical FRET Rango-importin beta; series mostly up to 46.1 µM
From the text: NIH Molecular Libraries Probe Production Centers Network [MLPCN] NIH Chemical Genomics Center [NCGC] MLPCN Grant: R03 MH090808-01A1 Assay Submitter (PI): Petr Kalab NCGC Assay Overview: The small GTPase Ran regulates transport of macromolecules between the nucleus and the cytoplasm (nuclear transport) and has important functions in mitotic spindle assembly, nuclear envelope (NE) formation and nuclear pore complex (NPC) assembly. RanGTP gradient is thought to promote spindle assembly by providing a spatial clue to microtubule nucleation and Aurora A activation. Because the localized release and binding of importin alpha cargos relays this spatial clue to SAFs, inhibitors of the Rango - importin beta complex can then be used in further understanding their role in cell cycle specifically in mitosis progression. […] Activation of Aurora A has been linked to different types of cancer and a number of Aurora kinase inhibitors are being developed as potential canter therapeutics; therefore, identified inhibitors of this complex could be developed into potential anti-mitotic probes for cancer treatment. Purified recombinant proteins Rango - importin beta and RanGTP-RCC1 stock premixes were provided by the assay submitter. The assay used a fluorescence resonance energy transfer (FRET) Rango biosensor that contains the IBB of human snurportin 1 flanked by yellow fluorescent protein (EYFP) at the amino terminus and cerulean CFP10 at the carboxy terminus. […] RanGTP binding to the complex (in the presence of RCC1) releases the Rango from the complex. The flexibility of the IBB in the freed Rango allows the donor - acceptor fluorophores to interact, resulting in a high FRET signal. Inhibitors will therefore be identified based on the ability to interfere with the FRET signal increase. DMSO treated and no RanGTP-RCC1 (buffer only) wells were used as negative and positive controls respectively. FRET readings were obtained at two time points. FRET reading prior to importin beta addition (pre-read) were used flag potential compound interference; FRET reading after importin beta addition (post-read) were used to identify inhibitors.
NCGC Assay Protocol Summary: Two and a half uL/well of Rango- importin beta premix solution (0.1 uM Rango, 0.25 uM importin beta, 1x PBS, 1mM DTT, 0.02% Tween-20, 0.1% BSA final concentrations) was dispensed into 1536-well assay plates (Greiner, solid black medium-binding plates) with Aurora Discovery BioRAPTR Flying Reagent Dispenser (FRD; Beckton-Dickenson). Compound solution (23 nL) was transferred to the assay plate using Kalypsys pin tool equipped with a 1536-pin tool and incubated at room temperature for 5 min followed by a FRET pre-read using the PerkinElmer Envision plate reader. Two and a half uL/well of RanGTP-RCC1 premix solution (0.6 uM Ran, 2mM GTP, 0.2 uM RCC1, 1x PBS, 1mM DTT, 0.02% Tween-20, 0.1% BSA final concentrations) were then added and incubated at room temperature giving a final reaction volume of 5uL. After 45min FRET post-read was obtained via the Envision plate reader using the same optics and settings as the pre-read (CFP/YFP optimized dual optical module D450/D505; excitation mirror CFP 430/24 nm; and emission filters CFP 486/10 nm and YFP 530/10 nm).
Potency means the concentration at half of the fitted maximal effect.

Structure (SMILES)	Potency
CCCCN=C1N/C(=C\c2ccco2)C(=O)N1c1ccccc1	14.6 µM [inconclusive] (active)
CCNC(=S)NCC	inactive
O=[N+]([O-])c1ccc(NS(=O)(=O)c2ccccc2)c(Cl)c1	inactive
Cc1c(CCC(=O)O)c(=O)oc2cc(OCc3ccc(Br)cc3)ccc12	inactive
CCOC(=O)C1=NN(c2ccc(Cl)cc2)/C(=C/C2=NCCc3cc(OC)c(OC)cc32)S1	inactive
CC(C=Cc1ccccc1)=NNS(=O)(=O)c1ccc([N+](=O)[O-])cc1	inactive
O=C(CN1C(=O)/C(=C\c2ccc(C(F)(F)F)cc2)Sc2ccccc21)NCc1ccco1	11.6 µM [inconclusive] (active)
COCCN(C(=O)C(C)N1C(=O)c2ccccc2C1=O)c1c(N)n(CC(C)C)c(=O)[nH]c1=O (stereo not given)	inactive
Cc1[nH]c(N)nc(=S)c1CCCNc1ccccc1	inactive
COC(=O)c1ccc(NCc2cc(O)ccc2O)cc1	inactive
COc1ccc(C(CNC(=O)c2cccc(S(=O)(=O)Nc3ccc(Br)cc3)c2)N(C)C)cc1 (stereo not given)	inactive
C=C(C)CNC(=S)Nc1ccc(S(=O)(=O)Nc2cnc3ccccc3n2)cc1	inactive
OCCN1CCN(CCO)C1=S	inactive
Cc1cccc(C2c3c(n(C)c(=O)n(C)c3=O)N=C3c4ccccc4C(=O)C32)c1 (stereo not given)	inactive
C/C(=N\Nc1ccc(Cl)nn1)c1ccccc1O	inactive
CC(=O)OC1CCC2C3CCC4=C(CC(F)C(=O)C4)C3CCC12C (stereo not given)	inactive
COCCNc1nc2nonc2nc1N1CCCC1c1nccs1 (stereo not given)	18.4 µM [inconclusive] (active)
CCOC(=O)C1(C)NC(c2ccco2)C2C(=O)N(c3ccccc3)C(=O)C21 (stereo not given)	inactive
COC(=O)Cc1c(C)c2ccc(OCC(=O)NCc3ccc4c(c3)OCO4)cc2oc1=O	inactive
Oc1c(CN2CCOCC2)ccc(CN2CCOCC2)c1O	inactive
CCN1CCC(O)(/C=C/c2ccc(C)cc2)C(C(=O)/C=C/c2ccc(C)cc2)C1 (stereo not given)	inactive
COc1ccc(C2NCCCC2c2ccccc2)cc1 (stereo not given)	inactive

Structure (SMILES)	Potency
c1ccc(C(=NNc2nc3ccccc3s2)c2ccccn2)cc1	inactive
O=C1OCC2=C1C(c1ccc(Cl)cc1)c1cc3c(cc1O2)OCO3 (stereo not given)	inactive
NC(=O)C1CCN(C(=O)c2cc(S(=O)(=O)N3CCN(c4ccccc4)CC3)ccc2Cl)CC1	inactive
NC(=O)c1ccc(N2CCCC2)nc1	inactive
C=CCN1C=C(C(=O)c2ccccc2)C(=O)CC1	inactive
CN(C)c1ccc(CSc2ccccc2)cc1	inactive
C=CCOC(=O)N1CCC2CC1c1cc(-c3ccc(OC)cc3)ccc12 (stereo not given)	inactive
CCOc1ccc(S(=O)(=O)N2CCN(C(=O)c3oc4ccccc4c3C)CC2)cc1	inactive
O=C(NN=CC=Cc1ccccc1)C(O)C(O)C(=O)NN=CC=Cc1ccccc1 (stereo not given)	inactive
O=C(c1ccc2c(c1)C(=O)N(Cc1ccncc1)C2=O)N1CCN(S(=O)(=O)c2ccc(OC(F)(F)F)cc2)CC1	inactive
O=C(O)C(c1cccs1)C1(O)CCCCC1 (stereo not given)	inactive
Cn1c(N)cc(=O)n(C)c1=S	inactive
O=C(Nc1ccn(CCCNCc2ccc3[nH]ccc3c2)c(=O)n1)OCc1ccccc1	inactive
O=C(CC1Sc2ccccc2NC1=O)NNc1ccc(Cl)c(Cl)c1 (stereo not given)	inactive
O=C(O)c1ccccc1/C=N/Nc1ccc(S(=O)(=O)Nc2ccc(Cl)cc2)cc1[N+](=O)[O-]	inactive
O=c1[nH]c(=S)[nH]c(O)c1/C=C1\C=Nc2ccccc21	inactive
CN(O)C(=S)c1ccccc1	inactive
O=c1nc(NO)ccn1C1CCCO1 (stereo not given)	inactive
O=c1[nH]c2c(c(=O)n1-c1ccccc1)CCO2	inactive
CCN(CC(=O)Nc1c(F)cccc1F)C(=O)Cc1cccs1	inactive
COc1cccc(/C=N/Nc2ccc(S(=O)(=O)Nc3ccccc3C(=O)O)cc2[N+](=O)[O-])c1O	inactive
O=C1OC(Cc2ccccc2)C(c2ccccc2)C1=O (stereo not given)	inactive

Structure (SMILES)	Potency
CCCCC(=O)NC(c1ccc(OC)c(OC)c1)c1ccc2cccnc2c1O (stereo not given)	inactive
Cc1nc2ccccc2nc(=O)c1NNc1ccc([N+](=O)[O-])cc1	14.6 µM [inconclusive] (active)
O=C(CCC(=O)N1CCN(S(=O)(=O)c2ccc(Cl)cc2)CC1)NCc1cccc(C(F)(F)F)c1	inactive
COc1ccc(CC(=O)NC(C)c2ccc(Cl)c(Cl)c2)cc1S(=O)(=O)N1CCOCC1 (stereo not given)	inactive
C/C(=N\Nc1ccccc1)c1cccs1	inactive
O=S(=O)(Cc1ccc(Cl)cc1Cl)c1ccc(Cl)cc1	inactive
COc1ccc(-c2nnc(-c3ccc4ccccc4c3)o2)cc1	inactive
O=C(Nc1c(Br)cc2c(c1Br)Cc1ccccc1-2)C(F)(F)F	inactive
COc1cc2c(cc1OC)C(c1cccc([N+](=O)[O-])c1)=NCC2	inactive
Cc1cc([N+](=O)[O-])c(=O)[nH]c1C	inactive
Cn1c(CNC(=O)C(C)(C)C)nc2ccccc21	inactive
c1ccc2c(c1)OC1OC2Oc2ccccc21	inactive
NN=C(NN=Cc1ccccc1)c1ccccc1	inactive
O=C1C(Cl)=C(Oc2ccccc2)C(=O)c2ccccc21	inactive
C#CCOCCOCCOCCNc1nc(N2CCOCC2)nc(N2CCN(C(=O)[C@H](Cc3ccc(O)cc3)n3cc(CCO)nn3)CC2)n1	inactive
Nc1ccc2[nH]c(=S)sc2c1	inactive
COc1cccc(CC(=NO)c2cccc(OC)c2)c1	inactive
O=C(O)c1ccc([N+](=O)[O-])cc1Sc1ccsc1	inactive
O=[N+]([O-])c1cc2ccccc2nc1-c1ccccc1	inactive
CC(=O)N1CCc2ccc(N)cc21	inactive
CCOc1cc(C(=O)Nc2ccc(S(=O)(=O)Nc3cnc4ccccc4n3)cc2)cc(OCC)c1OCC	inactive
COCCNc1ncnc2c1nc1n2CCCC1	inactive

Structure (SMILES)	Potency
COC(=O)c1ccc(CNC(=O)Cn2cc(C)c(=O)[nH]c2=O)cc1	inactive
CCCCN1CC(CO)Oc2cccc(F)c2S1(=O)=O (stereo not given)	inactive
O=C(NN=Cc1ccc([N+](=O)[O-])cc1)C1CC1	inactive
Cc1cc(NC(=O)c2cc3ccccc3o2)no1	inactive
COC(=O)C1=C(C)N(c2ccc(Br)cc2)C(=O)/C1=C\c1ccco1	inactive
O=C(/C=C/Nc1ccc(S(=O)(=O)Nc2cnc3ccccc3n2)cc1)c1cccnc1	3.26 µM [inconclusive] (active)
CCN1C[C@@H]2[C@@H]3C(=O)N(C)C(=O)[C@@H]3[C@](C)(C1=O)N2C(=O)c1ccccc1	inactive
Oc1cccc(CCc2ccccn2)c1	inactive
CCOc1ccc(/C=C(/C#N)c2nnc(N3CCOCC3)n2-c2ccccc2)cc1OC	inactive
COc1cc(O)c2c(=O)c3c(O)c(O)ccc3oc2c1OC	inactive
COC1=CC(=O)OC(c2ccc(OC)cc2)C1 (stereo not given)	inactive
CC1(C)C(=O)CCC2(C)C1=CCC1C2C(=O)CC2(C)C1CCC2(O)C(=O)CO (stereo not given)	inactive
COc1ccc(NS(=O)(=O)c2ccc(N3CCOCC3)c(NC(=O)/C=C/C(=O)O)c2)cc1	inactive
O=C1c2ccccc2C(=O)C1C(=O)C1CC1	inactive
CCc1c(Nc2ccccc2Cl)nc(N)[nH]c1=O	inactive
Cc1ccc(S(=O)(=O)N2CCN(C(=O)COC(=O)/C=C/c3cccc(Cl)c3)CC2)c(C)c1	inactive
CC(=NNC(=O)c1ccncc1)c1ccc(Cl)c(Cl)c1	inactive
Cc1ccccc1N1CCN(C(=O)c2cccnc2)CC1	inactive
CCc1c(Nc2ccccc2C)nc(N)[nH]c1=O	inactive
CN1C(c2ccc(F)cc2)=CS/C1=C(/C#N)c1nnc2n1-c1ccccc1SC2	inactive
CC1=CC(=NNS(=O)(=O)c2ccc([N+](=O)[O-])cc2)CC(C)(C)C1	inactive
O=C(NN=Cc1ccccc1)c1ccccc1	inactive

Structure (SMILES)	Potency
C[C@]12CCC(=O)C=C1C=CC1C2CC[C@@]2(C)C1CC[C@@]21CCC(=O)O1 (stereo not given in full)	inactive
O=C(Cc1ccc(S(=O)(=O)N2CCOCC2)s1)Nc1ccc(Br)c(C(F)(F)F)c1	inactive
COc1ccc(NC(=O)/C(N=Nc2cccc(S(=O)(=O)Nc3ccc(SC(F)F)cc3)c2)=C(\C)O)cc1	inactive
CC(NC(=O)c1ccccc1)C(=O)Nc1ccccc1 (stereo not given)	inactive
Cc1ccc(S(=O)(=O)n2oc(=O)c(C3CCCCC3)c2N)cc1	inactive
CC(C)OC(=O)c1ccc(NCc2cc(O)ccc2O)cc1Cl	inactive
S=C(Nc1ccccc1)Nc1ccc2ccccc2c1	inactive
CC(=O)Oc1ccc2c(C)c(CC(C)O)c(=O)oc2c1 (stereo not given)	9.2 µM [inconclusive] (active)
COCCNc1nc2nonc2nc1N(C)Cc1ccc(C)cc1	inactive
O=C(O)C1C2C=CC(O2)C1C(=O)Nc1ccccn1 (stereo not given)	inactive
CCOC(=O)C1CCCN(C(=O)Cn2ncc3c(=O)oc4ccc(C)cc4c32)C1 (stereo not given)	inactive
COc1ccc(-c2ccc3c(c2)[C@@H]2C[C@H](N(C)S(=O)(=O)c4ccccc4)[C@H]([C@H](C)O)C(=O)N2CC3)cc1	inactive
CCOc1ccc(CCNC(=O)COC(=O)C2CCN(S(=O)(=O)c3ccccc3)CC2)cc1OCC	inactive
C(#CCN1CCOCC1)CCCN1CCOCC1	inactive
NC(=O)c1ncn([C@@H]2O[C@H](CN=C3NS(=O)(=O)c4ccccc43)[C@@H](O)[C@H]2O)n1	inactive
Cn1c(NC(=O)c2ccccc2)nc2ccccc21	inactive
O=C1C2C3C=CC(C3)C2C(=O)N1c1ncc([N+](=O)[O-])s1 (stereo not given)	inactive
O=C(Cc1ccc(Cl)cc1)c1ccccc1	inactive
Cc1nc(N)sc1-c1ccccc1	inactive
CCC1(C)COC(c2ccc(OC)c(OC)c2)OC1 (stereo not given)	inactive
NC(CSC1(c2ccccc2)c2ccccc2-c2ccccc21)C(=O)O (stereo not given)	inactive
Cc1nn(-c2ccc(F)cc2)c(Cl)c1/C=C(/CCC(=O)O)c1nc2ccccc2s1	inactive
